{"source": "PubChem BioAssay (NCATS)", "note": "Results filed as inconclusive are left out. More than one record can exist for a structure, and the calls need not agree. Values without a mark were called inactive. Activity calls are given as the source filed them. Calls come from the whole dose curve; as a rule, active = well fitted inhibition curve with a large enough effect; inconclusive = small, poorly fitted or top-dose-only effect; inactive = flat fitted curve, though single readings scatter. % is set by controls: 0 for no effect and ±100 for the full control effect; potency is the fitted concentration of half-maximal effect.", "data": [{"biological_target": "Voltage-gated inwardly rectifying potassium channel KCNH2 (Homo sapiens) (UniProt Q12809)", "sequence (Q12809 whole entry, looked up)": "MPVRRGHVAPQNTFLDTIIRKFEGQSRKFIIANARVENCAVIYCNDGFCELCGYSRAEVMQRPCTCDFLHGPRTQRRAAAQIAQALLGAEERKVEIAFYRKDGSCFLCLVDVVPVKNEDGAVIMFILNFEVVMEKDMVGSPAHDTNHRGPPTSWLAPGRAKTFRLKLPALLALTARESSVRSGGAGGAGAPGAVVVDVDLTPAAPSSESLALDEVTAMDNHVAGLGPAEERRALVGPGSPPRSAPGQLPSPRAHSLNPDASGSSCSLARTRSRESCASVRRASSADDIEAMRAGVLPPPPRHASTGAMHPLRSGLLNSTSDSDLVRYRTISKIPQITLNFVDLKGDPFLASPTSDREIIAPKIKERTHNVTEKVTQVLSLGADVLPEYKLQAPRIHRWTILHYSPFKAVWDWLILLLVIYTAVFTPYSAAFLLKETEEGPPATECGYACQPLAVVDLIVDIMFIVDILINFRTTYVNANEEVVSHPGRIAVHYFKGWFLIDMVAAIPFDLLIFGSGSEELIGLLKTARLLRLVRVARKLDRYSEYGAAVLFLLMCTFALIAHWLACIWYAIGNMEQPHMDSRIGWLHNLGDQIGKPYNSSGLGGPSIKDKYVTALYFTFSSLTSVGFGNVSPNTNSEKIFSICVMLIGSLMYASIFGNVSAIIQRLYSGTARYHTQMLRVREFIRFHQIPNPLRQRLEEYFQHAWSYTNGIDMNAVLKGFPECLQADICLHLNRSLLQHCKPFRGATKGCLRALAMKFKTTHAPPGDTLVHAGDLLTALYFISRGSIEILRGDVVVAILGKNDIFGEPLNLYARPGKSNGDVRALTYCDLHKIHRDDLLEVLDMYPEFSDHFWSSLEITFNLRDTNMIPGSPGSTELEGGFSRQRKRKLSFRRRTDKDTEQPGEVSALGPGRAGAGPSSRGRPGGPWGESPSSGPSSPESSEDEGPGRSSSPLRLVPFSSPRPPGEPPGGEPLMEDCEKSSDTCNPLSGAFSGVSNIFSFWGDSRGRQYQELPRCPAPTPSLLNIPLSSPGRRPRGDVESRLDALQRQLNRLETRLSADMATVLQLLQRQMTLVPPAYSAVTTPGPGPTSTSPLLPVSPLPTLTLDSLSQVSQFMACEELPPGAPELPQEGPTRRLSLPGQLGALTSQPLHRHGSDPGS", "assay": "qHTS Assay for Small Molecule Inhibitors of the Human hERG Channel Activity (AID 588834);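 note: lower thallium flux fluorescence means stronger hERG block; nearly all actives have a fitted effect of over 50% in size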; for activity change, negative = inhibition: top concentration of the series differs between compounds", "conditions": "U2OS BacMam hERG, FluxOR thallium flux fluorescence; series mostly up to 46.1 µM; activity change, negative = inhibition: at the top concentration", "how_it_was_run": "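hERG block measured as reduced thallium-dye (FluxOR) fluorescence after stimulation buffer addition, read over 2 min. Cells were hERG-BacMam-transduced U2OS exposed to compound ~10 min […]; concentration-response fitted with Hill equation for AC50.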", "values": [{"smiles": "OCC1O[C@H](O)C(Cl)C(O)C1O", "note": "(some centres undefined)", "activity change, negative = inhibition": "4.35%"}, {"smiles": "O=C(/C=C/c1ccc(O)c(O)c1)OCCc1ccccc1", "activity change, negative = inhibition": "-7.97%"}, {"smiles": "NC(N)=NC(=O)c1nc(Cl)c(N2CCCCCC2)nc1N", "Potency": "8.91 µM (active)"}, {"smiles": "Cn1c(=O)c2[nH]c(-c3ccccc3)nc2n(C)c1=O", "activity change, negative = inhibition": "3.33%"}, {"smiles": "O=C1C(SCCO)=C(SCCO)C(=O)c2ccccc21", "activity change, negative = inhibition": "11.5%"}, {"smiles": "Cc1ccc(C(=O)O[C@H](C(=O)O)[C@@H](OC(=O)c2ccc(C)cc2)C(=O)O)cc1", "note": "(tested in a mixture with another compound)", "activity change, negative = inhibition": "5.66%"}, {"smiles": "C#CCN1C(C)=C(C(=O)OC)C(c2cccc([N+](=O)[O-])c2)C(C(=O)OCC)=C1C", "note": "(centres undefined)", "activity change, negative = inhibition": "0%"}, {"smiles": "c1ccc(-c2ccccn2)nc1", "activity change, negative = inhibition": "-12%"}, {"smiles": "CO/N=C(\\C(=O)N[C@@H]1C(=O)N2C(C(=O)O)=C(COC(C)=O)CS[C@H]12)c1csc(N)n1", "note": "(stereo in doubt)", "Potency": "inactive"}, {"smiles": "OC[C@H]1O[C@@H](n2cnc3c(NC4CCCCC4)ncnc32)[C@H](O)[C@@H]1O", "activity change, negative = inhibition": "1.15%"}, {"smiles": "COc1cc2nc(N3CCN(C(=O)OCc4ccccc4)C(C(=O)NC(C)(C)C)C3)nc(N)c2cc1OC", "note": "(centres undefined)", "activity change, negative = inhibition": "-29.3%"}, {"smiles": "CC(=O)N[C@H](C(=O)O)C(C)(C)SN=O", "activity change, negative = inhibition": "4.4%"}, {"smiles": "C[N+](C)(C)CCOP(=O)(O)OP(=O)([O-])OC[C@H]1O[C@@H](n2ccc(N)nc2=O)[C@H](O)[C@@H]1O", "activity change, negative = inhibition": "0.28%"}, {"smiles": "CC[C@@H](C)[C@H]1O[C@]2(CC[C@@H]1C)C[C@@H]1C[C@@H](C/C=C(\\C)[C@@H](O[C@H]3C[C@H](OC)[C@@H](O[C@H]4C[C@H](OC)[C@@H](O)[C@H](C)O4)[C@H](C)O3)[C@@H](C)/C=C/C=C3\\CO[C@@H]4[C@H](O)C(C)=C[C@@H](C(=O)O1)[C@]34O)O2", "activity change, negative = inhibition": "154%"}, {"smiles": "COC1=C(OC)C(=O)c2ccccc2C1=O", "activity change, negative = inhibition": "-10.5%"}, {"smiles": "CCCCCCCCCCCCCCCCCCNC(=O)OCC(COP(=O)([O-])OCC[n+]1ccsc1)OC", "note": "(centres undefined)", "activity change, negative = inhibition": "2.16%"}, {"smiles": "COc1cc(C(O)CO)ccc1OS(=O)(=O)O", "note": "(centres undefined)", "activity change, negative = inhibition": "-15.4%"}, {"smiles": "NCCCS(=O)(=O)O", "activity change, negative = inhibition": "20.7%"}, {"smiles": "CC(C)NC[C@H](O)COc1cccc2[nH]ccc12", "activity change, negative = inhibition": "1.16%"}, {"smiles": "Fc1cccc(/C=N/N=C/c2cccc(F)c2)c1", "activity change, negative = inhibition": "10.4%"}, {"smiles": "COc1cc(OC)c(/C=C2/C(=O)Nc3ccccc32)c(OC)c1", "activity change, negative = inhibition": "-1.9%"}, {"smiles": "Nc1ccn([C@@H]2O[C@H](CO)[C@@H](O)[C@@H]2O)c(=O)n1", "activity change, negative = inhibition": "12%"}, {"smiles": "Brc1c(Br)c(Br)c2n[nH]nc2c1Br", "activity change, negative = inhibition": "-20.4%"}, {"smiles": "Cn1cc(C2=C(c3ccc(Cl)cc3Cl)C(=O)NC2=O)c2ccccc21", "Potency": "2.51 µM (active)"}, {"smiles": "O=c1[nH]c2cc([N+](=O)[O-])c([N+](=O)[O-])cc2[nH]c1=O", "activity change, negative = inhibition": "12.2%"}, {"smiles": "O=S(=O)(c1cccc2c(I)cccc12)N1CCCNCC1", "Potency": "11.2 µM (active)"}, {"smiles": "CN(C)c1ccc(C(=C2C=CC(=[N+](C)C)C=C2)c2ccccc2)cc1", "Potency": "7.08 µM (active)"}, {"smiles": "O=C(c1cc(O)c(O)c([N+](=O)[O-])c1)c1ccccc1F", "activity change, negative = inhibition": "6.87%"}, {"smiles": "C[N+](C)(CCCCCC[N+](C)(C)CCCN1C(=O)c2cccc3cccc(c23)C1=O)CCCN1C(=O)c2cccc3cccc(c23)C1=O", "activity change, negative = inhibition": "-8.08%"}, {"smiles": "CN(C)CCn1nnnc1SCC1=C(C(=O)O)N2C(=O)[C@@H](NC(=O)Cc3csc(N)n3)[C@H]2SC1", "activity change, negative = inhibition": "12.9% [at 20.6 µM]"}, {"smiles": "COc1ccccc1N1CCN(CCCCNS(=O)(=O)c2cccc3c(N(C)C)cccc23)CC1", "Potency": "1.41 µM (active)"}, {"smiles": "Cc1nc2ccccc2n1Cc1ccc(Cl)cc1", "activity change, negative = inhibition": "-6.91%"}, {"smiles": "CCCCCCCCCCCCCCCCCC(=O)NCC(COP(=O)([O-])OCC[N+](C)(C)C)OCC", "note": "(centres undefined)", "activity change, negative = inhibition": "17%"}, {"smiles": "O=C(O)c1cc(=O)c2ccccc2[nH]1", "activity change, negative = inhibition": "7.06%"}, {"smiles": "NO", "activity change, negative = inhibition": "-3.71%"}, {"smiles": "CN1CCc2ccccc2Cc2[nH]c3ccccc3c2CC1", "Potency": "8.91 µM (active)"}, {"smiles": "O=C(O)CC[C@@H](C(=O)O)N1C(=O)c2ccccc2C1=O", "activity change, negative = inhibition": "11.6%"}, {"smiles": "O=C(O)c1cc(=O)c2c(Cl)cc(Cl)cc2[nH]1", "activity change, negative = inhibition": "-2.65%"}, {"smiles": "Fc1ccc(C(OCCCc2cnc[nH]2)c2ccc(F)cc2)cc1", "Potency": "1.41 µM (active)"}]}]}
